ROC1-CUL1 inh – inhibitors of human ROC1-CUL1 ubiquitin ligase activity; in vitro K48 di-Ub FRET, acceptor:donor ratio, 45 min; inhibition, % at 10 µM; hit rate 0.6% among 140,000; AID 1347404; in the data active means inhibition above about 25%
Target sequence (P62877 whole entry, looked up): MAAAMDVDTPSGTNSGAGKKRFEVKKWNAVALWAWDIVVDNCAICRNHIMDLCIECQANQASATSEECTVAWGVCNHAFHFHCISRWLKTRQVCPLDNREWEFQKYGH
Target sequence (Q13616 whole entry, looked up): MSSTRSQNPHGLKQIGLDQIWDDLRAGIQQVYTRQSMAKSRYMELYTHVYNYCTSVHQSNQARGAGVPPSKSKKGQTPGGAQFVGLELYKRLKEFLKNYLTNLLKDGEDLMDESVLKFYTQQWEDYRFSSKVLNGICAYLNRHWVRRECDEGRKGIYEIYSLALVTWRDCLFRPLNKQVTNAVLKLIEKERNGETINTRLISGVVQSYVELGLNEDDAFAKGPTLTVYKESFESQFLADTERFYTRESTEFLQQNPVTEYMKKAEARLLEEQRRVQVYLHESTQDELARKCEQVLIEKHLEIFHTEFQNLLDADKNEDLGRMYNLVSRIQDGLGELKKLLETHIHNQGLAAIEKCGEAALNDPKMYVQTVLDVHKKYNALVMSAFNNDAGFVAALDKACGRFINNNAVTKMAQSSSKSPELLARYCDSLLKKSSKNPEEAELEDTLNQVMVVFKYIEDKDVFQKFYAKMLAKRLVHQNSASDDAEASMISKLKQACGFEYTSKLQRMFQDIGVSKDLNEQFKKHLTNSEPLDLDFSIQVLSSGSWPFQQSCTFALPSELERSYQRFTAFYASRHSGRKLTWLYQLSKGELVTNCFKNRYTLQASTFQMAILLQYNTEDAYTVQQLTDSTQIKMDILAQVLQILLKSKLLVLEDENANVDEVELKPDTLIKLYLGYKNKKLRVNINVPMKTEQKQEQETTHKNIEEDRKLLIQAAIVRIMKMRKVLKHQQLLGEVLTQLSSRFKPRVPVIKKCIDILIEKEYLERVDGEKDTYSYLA
Each line names hits and unclear results; the compound was inactive in the other large screens. Many of the other results were omitted from the sample, so hits are more common in it than they were.

Cc1cnccc1CN(C)C(=O)CC1C(=O)NCCN1Cc1ccccc1 (stereo unspecified)	none
C=CCN1C(=O)C(CC(=O)Nc2ccc(F)cc2)SC1=NS(=O)(=O)c1ccc(C)cc1 (stereo unspecified)	none
CCOC(=O)c1ccc(NC(=O)CCCCCN2C(=O)/C(=C\c3ccc(Cl)cc3)SC2=S)cc1	none
CCC(=O)Nc1cccc(-c2nnc(SCC(=O)c3ccc(Br)cc3)n2C)c1	none
Nc1ccccc1C#Cc1ccccc1	none
C=CCC(=O)NC(C)c1cnc(N(C)C2CCCCC2)nc1C (stereo unspecified)	none
COC(=O)C1=C(C)N=c2s/c(=C/c3ccc(OC)cc3OC)c(=O)n2C1c1ccccc1 (stereo unspecified)	none
CCOC(=O)C1(Cc2ccccc2Cl)CCN(CCO)CC1	none
CCN(CC)C(=O)c1c(NC(=O)c2ccco2)sc2c1CCC(C(C)(C)C)C2 (stereo unspecified)	none
Cc1ccc2c(Cl)c(C(=O)Nc3ccc4c(c3)OCCO4)sc2c1	none
O=c1[nH]cccc1I	ROC1-CUL1 inh 66
Cn1nccc1C(=O)n1cnc2ccccc21	none
COc1cc(-c2ccc(NC(=O)C34CCC(C)(C(=O)C3)C4(C)C)c(OC)c2)ccc1NC(=O)C12CCC(C)(C(=O)C1)C2(C)C	none
CC(=O)NS(=O)(=O)c1ccc(Br)cc1	none
CN1CCC2=NC(=S)C(C#N)=C(c3ccc(F)cc3)C2C1 (stereo unspecified)	ROC1-CUL1 inh 97.2
Cc1nc(N2CCCCCCC2)ncc1C(C)NC(=O)CCN1CCCC1=O (stereo unspecified)	none
CC1=Nc2nc(SCc3ccccc3Cl)nn2C(c2cccnc2)C1C(=O)Nc1cccnc1 (stereo unspecified)	none
O=c1cc(C2CCCNC2)nc(CSc2ccccc2)[nH]1 (stereo unspecified)	none
CCOC(=O)c1ccc(-c2ccc(/C=C3\C(=O)NN(c4ccc(Br)c5ccccc45)C3=O)o2)cc1	none
N#Cc1c(-c2ccccc2)n2c(C(=O)c3ccc4ccccc4c3)nn(-c3ccccc3)c2nc1=O	none
CCN1/C(=C\C=C/C2C=Cc3ccccc3N2CC)C=Cc2ccccc21 (stereo unspecified)	ROC1-CUL1 inh 57.0
O=C1NN(c2ccccc2)C(=O)/C1=C/c1cc(Cl)ccc1OCc1ccc(Cl)cc1	ROC1-CUL1 inh 41.0
O=C(Cc1ccccc1)NC1(C(F)(F)F)C(=O)N=C2C1C(=O)NC(=O)N2c1ccc(F)cc1 (stereo unspecified)	none
O=C(O)CN1C(=O)/C(=C/c2ccc(F)c(Br)c2)SC1=S	none
Cc1ccccc1C(=O)Nc1sc2c(c1C(=O)O)CCC(C(C)(C)C)C2 (stereo unspecified)	none
CCOC(=O)c1c(-c2ccc(Cl)cc2)csc1NC(=O)c1cccc2ccccc12	none
Cc1ccc(C2C(C(=O)c3ccc(OCc4ccccc4)c(C)c3)C(=O)C(=O)N2CCN(C)C)cc1 (stereo unspecified)	ROC1-CUL1 inh 72.0
Cc1ccc(/C=C2\CCCC3C2=NN(C(=O)CN2N=NC4C(=O)N(c5ccc([N+](=O)[O-])cc5)C(=O)C42)C3c2ccc(C)cc2)cc1 (stereo unspecified)	none
Cc1[nH][nH]c(=O)c1C(c1c(C)[nH][nH]c1=O)c1cn(Cc2ccccc2Cl)c2ccccc12	ROC1-CUL1 inh 67.8
c1ccc(C[n+]2cccc3c2CCCC3)nc1	ROC1-CUL1 inh 45
CN(C(=O)c1cc(Cn2ccc3ccccc32)[nH]n1)C1CCOC1 (stereo unspecified)	none
N=C1/C(=C/c2ccc(-c3ccccc3)o2)C(=O)N=C2SC(c3ccccc3Cl)=NN12	none
Cc1ccc(S(=O)(=O)Nc2cc(Sc3nc4ccccc4s3)c(O)c3ccccc23)cc1	none
CN1C2CCC1/C(=C/c1cc(Br)cs1)C(=O)/C2=C\c1cc(Br)cs1	none
CC(C)c1nnc(-c2ccccc2)c(N2CCCC2)n1	none
CCOC(=O)c1c(-c2ccc(F)cc2)csc1NC(=O)CSc1nc2ccccc2c(=O)n1-c1ccccc1	none
COc1cc(/C=C2/SC(=S)N(c3cccc(C(F)(F)F)c3)C2=O)ccc1OC(=O)c1ccc(C)cc1	none
Nc1cc(S(=O)(=O)O)c(N)c2ccc(S(=O)(=O)O)cc12	ROC1-CUL1 inh 101
COc1cccc(N2CCN(c3ccncc3S(=O)(=O)N3CCCCC3)CC2)c1	none
Cn1c(=O)c2c([nH]c(=S)n2CC2CC2)n(C)c1=O	none
COc1cc(OC)c(OC)cc1/C=C1\C(=O)NC(=S)N(c2ccc(F)cc2)C1=O	none
O=C(COc1ccc(C2CCCCC2)cc1)Nc1ccccc1F	none
Cc1ccc(N=C2C(=O)N(C)c3cccc4c3C2c2ccccc2C4=O)cc1 (stereo unspecified)	none
Nc1c(C(=O)Nc2nccs2)sc2nc3c(cc12)CCCC3	none
CCOCC(=O)Nc1cccc(C(=O)Nc2ccccc2OCC)c1	none
Cc1cccc(/C=C2/C(=N)N3N=C(c4ccccc4Cl)SC3=NC2=O)c1	none
COc1ccc2c(c1)C=C1C(=CC(=Nc3ccc(Br)cc3)CC1(C)C)O2	ROC1-CUL1 inh 54.4
COC(=O)C(O)(C1C(=O)N(c2ccccc2)N=C1C)C(F)(F)F (stereo unspecified)	ROC1-CUL1 inh 75
O=C(O)CSc1cccnc1Sc1ccc(Cl)cc1	none
O=[N+]([O-])c1ccsc1C1OCCO1	none
CCOc1cc(S(=O)(=O)n2cnc(C)c2)ccc1Br	none
Cc1ccc(S(=O)(=O)N2CCC(C(=O)Nc3cccc(N(C)C)c3)CC2)cc1	none
Cc1ccc(/C=C2/CN(Cc3ccccc3)C/C(=C\c3ccc(C)o3)C2=O)o1	none
O=C1N=C2SC3C4CCC(C4)C3C(c3ccccc3)C2S1 (stereo unspecified)	none
COC(=O)Nc1ccc(C)c([N+](=O)[O-])c1	none
COc1ccc(N2Cc3c(n[nH]c3-c3ccccc3)N(Cc3ccccc3)C2)cc1	none
CN=C1CC=CC=C(/C(C)=N/Nc2ccccc2)C1=O	none
COc1cc(Br)c(Br)c(/C=C2\SC(c3ccc(C)cc3)=NC2=O)c1O	ROC1-CUL1 inh 93
O=c1[nH]nnc2c1sc1nc3c(c(-c4ccco4)c12)CCc1ccccc1-3	ROC1-CUL1 inh 67
O=C1NN(c2ccccc2)C(=O)/C1=C/c1cccc(OCCCOc2ccc(Cl)cc2)c1	none
CN(Cc1nc(-c2ccccn2)no1)CC1CCCCO1 (stereo unspecified)	none
O=C(C=C1SCCS1)/C=C/c1ccco1	none
CCOC(=O)c1ccc(N2NC(=O)/C(=C/c3ccc(-c4ccc(Br)cc4C(=O)O)o3)C2=O)cc1	ROC1-CUL1 inh 98
CCc1[nH]nc2c1C(c1ccc(Cl)c(Cl)c1)C(C#N)C(=N)O2 (stereo unspecified)	none
COc1cc(C)c(-c2c(C)cc(OC)cc2C)c(C)c1	none
CC1S/C(=N\N=C\c2ccccc2)NC1=O (stereo unspecified)	none
Cc1c(CC(=O)NCC2CC2)c2c(n1Cc1ccc(F)cc1)CCCC2=O	none
Cc1ccc(NC(=O)c2cccc3c2C(=O)c2ccccc2-3)cc1	none
CCOc1cc(Br)c(Br)c(/C=C2\SC(=S)N(CC(=O)O)C2=O)c1O	ROC1-CUL1 inh 28
Cc1ccc2c(c1)C(=O)/C(=C/c1cccs1)CO2	ROC1-CUL1 inh 73
O=C1NC(=Nc2ccccc2Cl)S/C1=C\c1ccc(-c2ccc(Cl)cc2)o1	none
CC(C)(C)C(=O)N1CCN(c2ccnc3cc(Cl)ccc23)CC1	none
CCOC(=O)c1ccc(-c2ccccn2)nc1C	none
O=S(=O)(c1ccccc1)N1CCC(CO)(Cc2ccccc2C(F)(F)F)CC1	none
CCOc1cc(C)c(S(=O)(=O)N(CC)CC)cc1C	none
